# Laboratory results published in PubChem BioAssay.
# Active and inactive are the calls of the source. Unless noted, the rule behind the calls is not given here.
# Key:
# [1] = A549 cell viability effects, profiling panel, calcein-AM fluorescence, 48 h, basal (AID 1162); details: higher = more signal; note: test concentration not given here
# [2] = adipocyte viability effects, profiling panel, cell-based, 3T3-L1 adipocytes, calcein-AM fluorescence, 48 h, basal (AID 1163); details: 3T3-L1 adipocytes viability, higher = more signal; note: test concentration not given here
# [3] = HepG2 cell viability effects, profiling panel, calcein-AM fluorescence, 48 h, basal (AID 1164); details: higher = more signal; note: test concentration not given here
# [4] = MM1S cell viability effects, profiling panel, calcein-AM fluorescence, 48 h, basal (AID 1165); details: higher = more signal;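 note: viability of MM1S multiple myeloma cells under basal unstimulated conditions; test concentration not given here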
# [5] = basal RPMI8226 viability, no added stimulus, profiling panel, cell-based, calcein-AM fluorescence, 48 h, PK04 Diversity Set (AID 1166); details: RPMI8226 myeloma viability, higher = more signal;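 note: cells grown under basal conditions without added stimulus; test concentration not given here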
# [6] = basal HepG2 mitochondrial membrane potential changes, profiling panel, cell-based, JC-1 fluorescence, 24 h, 100 nL compound (AID 1167); details: higher = more signal; note: test concentration not given here
# [7] = basal 3T3-L1 adipocyte mitochondrial potential changes, profiling panel, cell-based, JC-1 fluorescence, 3T3-L1 adipocytes, 24 h, 100 nL compound (AID 1168); details: JC-1 mitochondrial fluorescence, higher = more signal, called active from +8 up or from −8 down; note: test concentration not given here
# [8] = basal RPMI8226 mitochondrial membrane potential changes, profiling panel, cell-based, JC-1 fluorescence, 24 h, 100 nL compound (AID 1169); details: RPMI8226 myeloma, JC-1 mitochondrial potential fluorescence, higher = more signal; note: test concentration not given here
# [9] = basal MM1S mitochondrial membrane potential changes, profiling panel, cell-based, JC-1 fluorescence, 24 h, 100 nL compound (AID 1170); details: higher = more signal; note: test concentration not given here
# [10] = A549 lung cancer cell viability effects, profiling panel, resazurin fluorescence, 24 h, PK04 Diversity Set (AID 1171); details: higher = more signal, called active from +8 up or from −8 down; note: test concentration not given here
# [11] = HepG2 liver cancer cell viability effects, profiling panel, resazurin fluorescence, 24 h, PK04 Diversity Set (AID 1172); details: higher = more signal; note: test concentration not given here
# [12] = basal S. cerevisiae growth modulation, no modifier, primary screen, OD600, strain BY4716, 24 h, basal condition (AID 1173); details: OD600, 24 h, higher = more signal, called active from +8 up or from −8 down
# [13] = MM1S myeloma cell viability, profiling panel, resazurin fluorescence, basal, 24 h, PK04 Diversity Set (AID 1174); details: higher = more signal, called active from +8 up or from −8 down;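 note: MM1S multiple myeloma cell line; test concentration not given here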
# [14] = target: Dihydroorotate dehydrogenase (quinone), mitochondrial (Plasmodium falciparum (isolate 3D7)) (UniProt Q08210); assay: PfDHODH enzyme inhibitors, primary screen, biochemical, C-terminal His tag, absorbance 600 nm (AID 1175); details: DCIP absorbance 600 nm, higher = more signal, called active from +8 up or from −8 down;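 note: recombinant parasite enzyme with a five histidine tag at its C terminus; test concentration not given here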
# [15] = P. aeruginosa biofilm formation inhibitors, primary screen, strain PAO1, LB-PBS medium, absorbance 600 nm (AID 1176); note: test concentration not given here; details: P. aeruginosa PAO1 growth/biofilm, A600, 12 h; higher = more signal
# [16] = S. cerevisiae RM11-1a growth modifiers, primary screen, strain RM11-1a, OD600, basal, 24 h (AID 1177); details: OD600, 24 h, higher = more signal, called active from +8 up or from −8 down;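 note: cultures grown under basal conditions with no added stressor; test concentration not given here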
# [17] = E. coli acrAB mutant growth effects, primary screen, E. coli filamentation inducers, strain DRC39, OD650, 24 h (AID 1178); details: higher = more signal, called active from +8 up or from −8 down;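 note: growth measured as culture turbidity by optical density at 650 nm; test concentration not given here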
# [18] = E. coli acrAB mutant growth effects, primary screen, E. coli filamentation inducers, strain DRC39, OD650, 48 h (AID 1179);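 note: screen aims at cell division blockers that make cells filament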; details: E. coli DRC39 delta-acrAB growth, higher = more signal, called active from +8 up or from −8 down
# [19] = RPMI8226 myeloma cell viability, profiling panel, resazurin fluorescence, basal, 24 h, PK04 Diversity Set (AID 1180); details: higher = more signal;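 note: RPMI8826 multiple myeloma cell line at 5000 cells per well; test concentration not given here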
# [20] = target: E3 ubiquitin-protein ligase XIAP (Homo sapiens) (UniProt P98170); assay: XIAP binders, primary screen, biophysical, small-molecule microarray, fluorescence 635 nm (AID 1181); details: small-molecule microarray binding, higher = more signal;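 note: score merges 667 nm emission and signal to noise over triplicate slides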
# Sequence of E3 ubiquitin-protein ligase XIAP (Homo sapiens) (P98170 whole entry, looked up): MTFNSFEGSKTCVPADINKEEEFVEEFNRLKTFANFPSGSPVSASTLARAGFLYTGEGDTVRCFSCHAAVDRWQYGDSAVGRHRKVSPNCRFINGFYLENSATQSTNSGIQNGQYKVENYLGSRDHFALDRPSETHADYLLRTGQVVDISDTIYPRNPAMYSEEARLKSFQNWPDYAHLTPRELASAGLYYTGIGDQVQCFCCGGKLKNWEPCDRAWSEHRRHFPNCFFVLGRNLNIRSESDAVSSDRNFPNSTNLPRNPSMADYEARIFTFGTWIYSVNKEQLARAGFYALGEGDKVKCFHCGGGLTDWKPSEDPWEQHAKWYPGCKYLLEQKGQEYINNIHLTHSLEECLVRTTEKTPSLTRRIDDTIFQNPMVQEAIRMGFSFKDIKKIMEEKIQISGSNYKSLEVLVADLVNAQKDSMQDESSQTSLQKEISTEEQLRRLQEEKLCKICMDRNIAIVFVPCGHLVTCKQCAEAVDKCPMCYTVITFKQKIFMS
# Sequence of Dihydroorotate dehydrogenase (quinone), mitochondrial (Plasmodium falciparum (isolate 3D7)) (Q08210 whole entry, looked up): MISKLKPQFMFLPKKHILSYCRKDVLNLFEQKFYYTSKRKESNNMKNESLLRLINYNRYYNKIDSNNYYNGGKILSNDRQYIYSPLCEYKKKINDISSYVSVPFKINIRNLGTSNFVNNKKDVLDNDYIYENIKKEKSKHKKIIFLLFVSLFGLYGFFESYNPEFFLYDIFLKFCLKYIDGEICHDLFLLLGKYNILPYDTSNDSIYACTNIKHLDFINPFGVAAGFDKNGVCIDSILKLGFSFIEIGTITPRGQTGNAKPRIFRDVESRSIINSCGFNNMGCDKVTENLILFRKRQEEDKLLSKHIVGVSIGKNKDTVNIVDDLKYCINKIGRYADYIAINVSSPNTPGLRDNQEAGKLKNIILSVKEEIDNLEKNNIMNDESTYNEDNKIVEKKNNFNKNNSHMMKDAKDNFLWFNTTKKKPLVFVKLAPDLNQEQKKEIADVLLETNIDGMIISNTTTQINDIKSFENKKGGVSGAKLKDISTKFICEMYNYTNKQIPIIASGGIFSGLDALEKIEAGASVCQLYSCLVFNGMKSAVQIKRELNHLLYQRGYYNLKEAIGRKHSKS
Compound,z-score [1],z-score [2],z-score [3],z-score [4],z-score [5],z-score [6],z-score [7],z-score [8],z-score [9],z-score [10],z-score [11],z-score [12],z-score [13],composite z-score [14],z-score [15],z-score [16],z-score [17],z-score [18],z-score [19],composite z-score [20]
CN(C)CCCNC(=O)[C@@H]1c2ccccc2C(=O)N(CC23CC4CC(CC(C4)C2)C3)[C@H]1c1ccc(CO)cc1,-0.104,0.195,-0.99,-3.75,-1.91,1.44,-0.211 (inactive),-0.296,-1.73,1.21 (inactive),-0.701,-3.33 (inactive),-0.809 (inactive),-0.184 (inactive),0.0435 (inactive),0.28 (inactive),0.309 (inactive),0.401 (inactive),-0.692,0.0973
CCCC[C@@H]1C[C@H]1[C@@H](NC(=O)c1ccccc1)c1ccc(Cl)cc1,-1.35,-0.847,-1.17,-1.23,-1.45,0.229,-1.6 (inactive),-0.852,-1.19,2.09 (inactive),1.18,0.127 (inactive),0.696 (inactive),-0.402 (inactive),0.495 (inactive),-0.359 (inactive),-1.11 (inactive),-0.324 (inactive),1.51,0.0049
Cc1ccc(S[C@]2(C(=O)NCC(C)C)CC(=O)N(Cc3ccccc3Cl)[C@@H]2c2ccc(CO)cc2I)cc1,-0.0583,-0.201,-0.752,-1.94,-1.67,-0.0983,-0.559 (inactive),-0.788,-1.75,0.622 (inactive),0.0825,-1.61 (inactive),-1.68 (inactive),-0.0436 (inactive),0.82 (inactive),-1.33 (inactive),-0.0158 (inactive),0.0686 (inactive),-2.44,-0.152
COc1cc(OC)c(C(O)C2C=CC3C(=O)N(c4ccccc4)C(=O)C3N2Nc2ccc(C#N)cc2)cc1Br (stereo not given),0.423,-0.693,-0.268,-0.475,-0.241,-1.66,-0.403 (inactive),-0.129,-0.00738,-0.578 (inactive),-0.99,-6.31 (inactive),-0.408 (inactive),1.49 (inactive),0.984 (inactive),-0.759 (inactive),-0.628 (inactive),-0.0118 (inactive),-0.758,-0.0181
NC(N)=NCc1cn(CCc2c[nH]c3ccccc23)nn1,-0.609,-0.596,-0.173,-0.613,-0.286,-1.09,-1.04 (inactive),-0.588,-0.77,-0.975 (inactive),-0.739,0.274 (inactive),-0.237 (inactive),-26.7 (active),0.0429 (inactive),0.191 (inactive),0.148 (inactive),-0.0579 (inactive),-0.533,-0.163
CN(C)C(=O)[C@@]1(Cc2ccccc2N=[N+]=[N-])COC(c2ccc(OCCCO)cc2)=N1,1.69,-0.541,1.32,-0.257,0.192,1.4,0.0922 (inactive),-0.934,-1.23,0.325 (inactive),1.44,-4.24 (inactive),-0.0135 (inactive),0.369 (inactive),-0.497 (inactive),0.481 (inactive),0.632 (inactive),1.42 (inactive),0.816,0.194
COc1cc2c(cc1O)C(C)N(Cc1cc3c(cc1Br)OCO3)CC2 (stereo not given),-0.279,0.453,-0.346,-0.981,-0.308,-0.378,0.168 (inactive),-0.481,0.71,-0.807 (inactive),-0.587,-0.272 (inactive),0.297 (inactive),-9.46 (active),-0.351 (inactive),0.526 (inactive),0.553 (inactive),0.0553 (inactive),0.538,-0.157
CCOC(=O)C[C@H]1[C@H](OC(=O)c2ccc(-c3ccccc3)cc2)[C@@H](NC(=O)c2ccc3ccccc3n2)c2cc(OCCCO)ccc2N1C(=O)c1ccccc1,-1.05,0.312,-0.677,0.23,-0.248,1.35,-0.248 (inactive),0.224,0.0802,0.0216 (inactive),-0.576,1.11 (inactive),-0.421 (inactive),0.421 (inactive),-0.37 (inactive),0.97 (inactive),0.353 (inactive),0.287 (inactive),-0.193,-0.286
C=C1C2CC3C(=C4C(CO[C@@H]4[C@H]4CCCN4S(=O)(=O)c4ccccc4[N+](=O)[O-])C4C(=O)N(C)C(=O)C34)CC2C(=O)N1C (stereo not given in full),-0.704,0.332,-0.0708,-3.31,-1.28,-1.83,-0.543 (inactive),0.485,-0.347,-0.123 (inactive),-0.398,-1.05 (inactive),-0.316 (inactive),-0.911 (inactive),0.413 (inactive),-0.302 (inactive),-0.579 (inactive),-0.219 (inactive),-0.864,-0.102
